Source: PubChem
CYP2C19 inh: inhibitors of human CYP2C19 | P33261 | CYP2C19 Supersomes, luciferin-H EGE luminescence, 30 min | inhibition, % at 5 µM | 21% of 96,000 active | AID 778;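 active = CYP2C19 inhibition above a set limit at 5 µM in the primary screen, cut at about 50% in these data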
Target sequence (P33261 whole entry, looked up): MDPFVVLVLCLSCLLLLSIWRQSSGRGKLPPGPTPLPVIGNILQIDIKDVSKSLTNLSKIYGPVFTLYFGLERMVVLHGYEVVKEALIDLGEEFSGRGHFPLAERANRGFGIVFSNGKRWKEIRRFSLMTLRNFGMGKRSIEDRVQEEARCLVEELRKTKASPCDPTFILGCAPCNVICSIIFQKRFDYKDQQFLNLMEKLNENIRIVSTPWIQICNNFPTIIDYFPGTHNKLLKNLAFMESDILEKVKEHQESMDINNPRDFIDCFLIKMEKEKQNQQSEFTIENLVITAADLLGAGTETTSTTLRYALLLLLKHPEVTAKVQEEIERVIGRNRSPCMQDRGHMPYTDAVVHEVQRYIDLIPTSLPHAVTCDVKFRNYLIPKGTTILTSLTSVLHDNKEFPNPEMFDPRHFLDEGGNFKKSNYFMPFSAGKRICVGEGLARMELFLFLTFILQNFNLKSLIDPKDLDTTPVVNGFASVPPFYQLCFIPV
CYP2C9 act: CYP2C9 (human) activation | activation factor at 5 µM | recombinant CYP2C9, luciferin-H conversion, luminescence; active compounds read high; factor 1 = untreated enzyme, 0 = blocked | 1.4% of 96,000 active | AID 1024;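 active = activation factor of 2 or more for CYP2C9 at a 5 µM dose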
PTK2B oligo ant: antagonists of human Pyk2 oligomerization; Q14289; Q293 cells, Pyk2 FERM NanoBiT luminescence; active compounds read low; z-score (the deposit names both 25 µM and 10 µM); 0.83% of 99,000 active;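 active = Z-score of -3 or lower, scaled per plate to the spread of control and sample wells; inactive = z-score above -3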;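 note: negative z-score means lost luminescence so less FERM oligomerization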
CYP2C19 activ: activators of human cytochrome P450 2C19. AID 1025. recombinant CYP2C19, luciferin-H EGE luminescence; active compounds read high; 0 = fully inhibited enzyme, 1 = untreated enzyme. P33261. 96,000 tested, under 10 active. activation factor at 5 µM;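 active = activation factor of at least 2 at 5 µM in the primary screen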
Cav3 T inh: inhibitors of human Cav3.2 T-type calcium channel. O95180. Cav3.2-expressing cells, Fluo-4 calcium fluorescence FDSS; active compounds read low. B-score at 10 µM. 4% of 100,000 active;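 active = single-dose well whose peak fluorescence ratio is a statistical outlier from its plate by either plate-standardised score or position-corrected B-score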
CYP2C9 inh: inhibitors of human CYP2C9; P11712; 20% of 96,000 active; inhibition, % at 5 µM; CYP2C9 Supersomes, luciferin-H conversion, luminescence; AID 777;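 active = blocking of liver enzyme CYP2C9 beyond about 50% at 5 µM, limit read from the data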
Hits are given with their value; – = inactive; · = no result given. Shown are actives, neighbours in structure and some others; about 27% of the full set was active somewhere.

SMILES | CYP2C19 inh | CYP2C9 act | PTK2B oligo ant | CYP2C19 activ | Cav3 T inh | CYP2C9 inh
COc1ccc(NC(=O)C2CCCN(c3c4c(nc5ncnn35)CCC4)C2)cc1OC (centres undefined) | – | – | – | – | 3.32 | –
Cn1ccnc1SCc1cn2cc(Br)ccc2n1 | 65 | – | – | – | – | –
COc1ccc(C2=NOC(C)(c3nnc(-c4ccc(Cl)cc4)o3)C2)cc1 (centres undefined) | · | · | · | · | – | ·
COc1cccc(C(=O)NCC2CCCO2)c1 (centres undefined) | – | – | · | – | · | –
Cc1ccc(C2=CC(c3cccs3)n3nnnc3N2)cc1 (centres undefined) | 97.4 | – | – | – | · | 81.5
CCCNCC(O)COc1ccccc1C(=O)CCc1ccccc1 (centres undefined) | · | · | · | · | – | ·
COc1ccc(/C=N/NC(=O)c2ccco2)cc1Cn1nc(C)cc1C | · | · | – | · | · | ·
Cc1cc(NC(=O)CCC(=O)N(Cc2cccs2)C(C(=O)NC2CCCC2)c2ccncc2)no1 (centres undefined) | 68.6 | – | – | – | – | 84.5
c1ccc(CNC2=NCCC2)nc1 | – | – | – | – | – | –
N#Cc1c(-c2ccccc2)ccnc1Oc1ccccc1 | 53 | – | – | – | – | –
COc1ccc(S(=O)(=O)Nc2cc3c(C(C)=O)c(C)oc3c3ccccc23)cc1 | 92.7 | – | – | – | – | 84.0
Cc1ccc(-c2noc(CCC(=O)NC3CCN(Cc4ccccc4)CC3)n2)cc1 | 55 | – | – | – | – | 72
Cc1cccc(S(=O)(=O)C(C#N)c2nc3ccccc3nc2N2CC(C)OC(C)C2)c1 (centres undefined) | – | – | – | – | – | –
COc1cc(C(=O)OC(C)CN2CCOCC2)cc(OC)c1OC (centres undefined) | – | – | – | – | – | –
Cc1cc(S(=O)(=O)NCC(c2ccccc2)c2ccccc2)ccc1-n1cnnn1 | – | – | – | – | – | –
CCNC(=O)C1CCCN1S(=O)(=O)c1ccc(OC)cc1 (centres undefined) | – | – | – | – | – | –
CCOCCn1c(SCc2ccc(C)cc2)nc2c1c(=O)[nH]c(=O)n2C | 69.5 | – | · | – | – | –
Cc1ccc(Cn2c(C3CCCN3c3nc(-c4ccc(F)cc4)cs3)nc3cc(C(F)(F)F)ccc32)cc1 (centres undefined) | · | · | · | · | – | ·
CCOC(=O)C1CCCN(C(=O)c2ccc(CNc3c(N4CCC(C)CC4)c(=O)c3=O)cc2)C1 (centres undefined) | – | – | · | – | – | 55
COc1ccc(C(=O)CSc2nnc(C(CO)NC(=O)c3ccc(OC)cc3)n2C)cc1 (centres undefined) | – | – | – | – | – | 71.4
CCOC(=O)C1=C(C)N(C)C(=O)NC1c1cc2c(cc1Br)OCO2 (centres undefined) | 62 | – | – | – | – | –
O=C(NCc1ccc2c(c1)OCO2)c1ccc(COc2cccc(Cl)c2)o1 | 64 | – | – | – | · | 88
O=C(c1cnc2n(c1=O)CCS2)N1CCN(c2ccccc2F)CC1 | – | – | · | – | – | –
CC(=O)c1c(C)[nH]c(C(=O)Nc2cccnc2)c1C | – | – | – | – | – | 52
CCN(CC)c1ccc(NC(=O)COC(=O)c2ccc3ccccc3n2)cc1 | – | – | – | – | – | –
SMILES | CYP2C19 inh | CYP2C9 act | PTK2B oligo ant | CYP2C19 activ | Cav3 T inh | CYP2C9 inh
CCOC(=O)c1c(N)sn(-c2ccccc2C)c1=S | – | – | – | – | – | 61.5
CC1CN(c2cc(=O)n(-c3ccccc3)c(=O)[nH]2)CC(C)O1 (centres undefined) | – | – | · | – | – | –
COc1ccc(C2=NOC(C)(c3nnc(-c4ccccc4)o3)C2)cc1 (centres undefined) | · | · | · | · | – | ·
CCOC(=O)c1c(-c2ccc(C)cc2)csc1NC(=O)C1CC=CCC1C(=O)O (centres undefined) | – | – | – | – | · | –
CCCCC(=O)Nc1ccc(C(=O)N2CCN(C)CC2)cc1 | – | – | – | – | · | –
O=C(O)CCCCCNCc1ccncc1 | – | – | – | – | – | –
Cc1cc(C)c2nc(NC(=O)[C@@H](NC(=O)c3cccc(S(=O)(=O)N4CCOCC4)c3)C(C)C)sc2c1 | · | · | – | · | · | ·
Fc1ccc(F)c(CN2CCN(c3ncccn3)CC2)c1 | – | – | – | – | – | –
COc1cc(C2CC(=O)c3cnc(NC(=O)COc4ccccc4)nc3C2)cc(OC)c1OC (centres undefined) | – | – | -3.1 | – | – | –
COc1ccc(OC)c(-c2cc(C(=O)Nc3c(C)nn(Cc4ccc(Cl)cc4)c3C)no2)c1 | – | – | – | – | · | –
O=C1c2ccccc2C(=O)N1CCc1csc(-c2cccc(Cl)c2)n1 | 99 | – | – | – | · | –
O=C(COc1ccc2ccccc2c1Br)NNC(=O)Nc1ccccc1 | – | – | – | – | – | –
Cc1ccc(-c2csc(NC(=O)COC(=O)c3cccc(S(=O)(=O)N4CCOCC4)c3)n2)cc1 | – | – | · | – | – | –
COc1ccc(C(C)=O)cc1COC(=O)c1ccc(S(=O)(=O)N2CCOCC2)cc1 | 51.4 | – | – | – | – | 93.9
N#CC1=C(Nc2ccccc2)SC=C(c2ccc(Cl)c(Cl)c2)N=C1N1CCOCC1 | – | – | – | – | · | –
Cc1ccccc1NC(=O)C1CCC(C)(C(=O)O)C1(C)C (centres undefined) | – | – | – | – | · | –
COC(=O)c1c(C)cc(C)n2c1nc1ccccc12 | – | – | – | – | – | –
COC(CN1C(=O)C(O)=C(C(C)=O)C1c1ccccn1)OC (centres undefined) | – | – | – | – | – | –
O=C(COc1ccc2ccccc2c1)NCCNC(=O)COc1ccc2ccccc2c1 | – | – | – | – | – | –
O=C(CN1CCN(c2ccccc2)CC1)Nc1ccccc1C(F)(F)F | – | – | – | – | – | –
CCOC(=O)COc1c(OC)cc(Cl)cc1C1NC(=O)NC(C)=C1C(C)=O (centres undefined) | 65 | – | – | – | – | 70
CCOC(=O)c1oc2ccccc2c1NC(=O)c1ccc(S(=O)(=O)N(C)C)cc1 | – | – | – | – | – | –
Cc1sc2ncnc(SC(C)C#N)c2c1C (centres undefined) | · | · | – | · | – | ·
O=C(c1ccccc1)n1ccc(-c2cnc(-c3ccccc3)s2)n1 | 56.4 | – | – | – | – | –
O=C(c1ccc(Cn2c(=O)[nH]c3ccccc3c2=O)cc1)N1CCN(c2ccc(Cl)cc2)CC1 | – | – | – | – | – | –
O=C(CCC(=O)OCC(=O)c1ccc(Br)cc1)Nc1ccc(Br)c2cccnc12 | – | 3 | – | – | – | –
CCOC(=O)c1cc(C#N)c(Oc2ccc(F)cc2)nc1-c1ccccc1 | – | – | – | – | – | –
Cc1nn(-c2ccccc2)c(N2CCCC2)c1/C=N/n1cnc2scc(-c3ccccc3)c2c1=O | – | – | – | – | -5.6 | –
